# Test results published in the supplement of paper PMC10646978.
# ± gives the standard deviation.
# Assays:
# Settings in all cases: modulator concentration 10 µM
# [1] = test system: RAW-Dual (murine macrophage reporter line); assay: NF-kB reporter (SEAP) activity fold change vs agonist alone; higher = enhanced NF-kB activity
# In short: (§1)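 Compound reached 10 μM final in each well by pin transfer, onto RAW-Dual murine macrophage reporter cells seeded at 50 000 per well in 384-well plates. After 1 hour at 37 °C, the cells were stimulated overnight with a PRR agonist. SEAP in the supernatant was read with QUANTI-Blue at 620 nm absorbance for NF-κB, and Lucia luciferase was read with QUANTI-Luc luminescence for IRF. Each signal was turned into fold change against the mean agonist-only control on the same plate, and two replicate plates were averaged with propagated errors.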
# [2] = test system: RAW-Dual (murine macrophage reporter line); assay: IRF reporter (Lucia luciferase) activity fold change vs agonist alone; higher = enhanced IRF activity
# In short: as §1
# [3] = test system: RAW-Dual (murine macrophage reporter line); assay: viability score (confluency relative to resting cells, overnight) (fraction); higher = more viable, active = viable (0.7 or more)
# In short: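 RAW-Dual macrophages in 384-well plates were treated overnight with compound at 10 μM final. IncuCyte imaging recorded confluency, and IncuCyte software built two confluency masks across every imaged well. The viability score expresses confluency relative to resting cells and was judged against a cutoff, which a compound met only if both masks exceeded 70% of resting cells.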
# [4] = agonist: CpG ODN 1826 0.5 ug/mL
SMILES,"NF-kB reporter [1, 4]",NF-kB reporter ([1]; agonist: LPS 0.1 ug/mL),NF-kB reporter ([1]; agonist: MPLA […]),IRF reporter ([2]; agonist: 3'3'-cGAMP 10 ug/mL),IRF reporter ([2]; agonist: LPS 0.1 ug/mL),IRF reporter ([2]; agonist: MPLA […]),viability score [3]
CN1CCN(C2CC(=O)N(c3ccc(N4CCOCC4)cc3)C2=O)CC1 (stereo not given),0.963 ± 0.079,0.945 ± 0.096,0.864 ± 0.065,1.01 ± 0.025,1.37 ± 0.11,1.13 ± 0.29,1.01 (active)
CNC(=O)c1cccc(-c2noc(C3CN(C(=O)NC4CCCCC4)C3)n2)c1,1.06 ± 0.053,1.11 ± 0.11,1.03 ± 0.091,1.06 ± 0.065,1.21 ± 0.1,1.17 ± 0.13,1 (active)
NC(=O)CN1C(=O)C2C3c4ccccc4C(c4ccccc43)C2C1=O (stereo not given),1.1 ± 0.083,0.962 ± 0.073,0.965 ± 0.036,0.938 ± 0.065,0.946 ± 0.092,0.976 ± 0.15,0.995 (active)
COC(=O)c1cc(Br)ccc1NC(=O)c1ccccc1,1.07 ± 0.17,1.02 ± 0.17,1.03 ± 0.18,1.12 ± 0.045,1.24 ± 0.18,1.19 ± 0.21,0.99 (active)
CC(=O)Nc1ccc2nc(NC(=O)c3ccco3)sc2c1,1.05 ± 0.083,1.03 ± 0.09,0.95 ± 0.072,0.827 ± 0.046,1.03 ± 0.069,0.744 ± 0.084,1 (active)
CC(=O)O.CCN(CC)CC#CC1(O)CCCCC1,0.854 ± 0.083,0.981 ± 0.058,0.914 ± 0.059,0.902 ± 0.078,1.21 ± 0.14,1.06 ± 0.07,1.01 (active)
COC(CNC(=O)COc1cccc2c1OC(C)(C)C2)c1ccc(Cl)s1 (stereo not given),0.539 ± 0.028,1.19 ± 0.1,0.998 ± 0.043,0.873 ± 0.046,0.883 ± 0.06,1.14 ± 0.34,0.939 (active)
COC1(C)CCC2OC2(C)CCC2C1CC2(C)C (stereo not given),1.31 ± 0.31,1.06 ± 0.053,1.04 ± 0.12,1.03 ± 0.041,1.28 ± 0.15,1.17 ± 0.13,0.87 (active)
Cc1ccc(S(=O)(=O)n2nc(C)c(C)c2C)cc1C,0.929 ± 0.047,1.11 ± 0.11,1.05 ± 0.068,1.07 ± 0.068,1.2 ± 0.16,1.26 ± 0.34,1.01 (active)
Br.CCCc1cc(-c2nc(-c3ccc(C)cc3)cs2)ccn1,1.09 ± 0.18,1.24 ± 0.12,1.08 ± 0.15,1.04 ± 0.069,1.3 ± 0.22,1.65 ± 0.32,0.993 (active)
CCCCc1nc(C)c(CC(=S)N(C)C)c(=O)n1Cc1ccc(-c2ccccc2-c2nnn[nH]2)cc1,0.589 ± 0.025,0.273 ± 0.022,1.36 ± 0.077,0.0858 ± 0.062,3.7 ± 0.2,8.26 ± 0.79,0.139 (inactive)
N#C[C@@H]1CCCN1C(=O)CNC12CC3CC(CC(O)(C3)C1)C2,0.79 ± 0.14,0.851 ± 0.15,0.862 ± 0.048,0.863 ± 0.06,1.05 ± 0.18,1.11 ± 0.21,0.993 (active)
CC(CN1c2ccccc2Sc2ccccc21)N(C)C.Cl (stereo not given),0.789 ± 0.11,1.17 ± 0.29,0.96 ± 0.055,0.336 ± 0.024,1.16 ± 0.42,1.15 ± 0.091,0.389 (inactive)
CSCCC(NC(C)=O)C(=O)N1CCC(n2c(C)nc3ccccc32)C1 (stereo not given),1.07 ± 0.063,0.96 ± 0.074,0.952 ± 0.025,0.98 ± 0.04,0.968 ± 0.086,0.957 ± 0.25,1 (active)
COc1ccc(N(CC(=O)N(C)Cc2ccccc2)S(C)(=O)=O)cc1OC,1.08 ± 0.086,1.02 ± 0.083,1.05 ± 0.08,1.03 ± 0.026,1.45 ± 0.21,1.1 ± 0.18,1.01 (active)
CC(C)C(C(=O)Nc1ccccc1C(N)=O)N1C(=O)c2ccccc2C1=O (stereo not given),0.93 ± 0.085,1.1 ± 0.071,0.932 ± 0.058,1.02 ± 0.043,1.34 ± 0.16,1.16 ± 0.075,1.01 (active)
Cc1cc(OCC(=O)NNC(=O)COc2ccc(Br)cc2Br)cc(C)c1Cl,0.961 ± 0.098,0.857 ± 0.13,0.985 ± 0.036,0.895 ± 0.15,0.987 ± 0.051,0.98 ± 0.086,0.945 (active)
Cc1c(C(=O)Nc2cccc3ccccc23)cccc1[N+](=O)[O-],0.854 ± 0.25,1.2 ± 0.12,1.04 ± 0.18,0.807 ± 0.034,1.22 ± 0.22,1.41 ± 0.42,0.633 (inactive)
CC(C)(Oc1ccc(Cl)cc1)C(=O)Nc1cnoc1,1.05 ± 0.097,1.09 ± 0.082,1.08 ± 0.098,0.982 ± 0.037,1.03 ± 0.063,1.04 ± 0.17,0.979 (active)
O=C1c2cccc3c2[C@H](CCC3)CN1[C@@H]1CN2CCC1CC2 [Prestw-1783],0.953 ± 0.06,0.913 ± 0.13,0.788 ± 0.031,0.63 ± 0.024,0.824 ± 0.044,0.752 ± 0.08,0.995 (active)
O=C(NCC1(O)Cc2ccccc2C1)c1cccc(Br)c1,1.09 ± 0.055,1.02 ± 0.093,1.03 ± 0.15,1.05 ± 0.069,1.2 ± 0.11,1.32 ± 0.1,0.677 (inactive)
CCSC1=C(C#N)C2(CCCC2)C(C#N)C(=O)N1 (stereo not given),1.13 ± 0.18,0.964 ± 0.086,0.91 ± 0.081,0.789 ± 0.021,1.34 ± 0.2,1.42 ± 0.23,0.988 (active)
CC1CC2(NC(=O)NC2=O)C(C)CN1C (stereo not given),0.933 ± 0.061,1.01 ± 0.088,0.87 ± 0.053,0.99 ± 0.034,1.34 ± 0.2,1.21 ± 0.15,1 (active)
Cn1c(=O)c2c(ncn2CC2OCCO2)n(C)c1=O,0.89 ± 0.12,0.921 ± 0.067,0.99 ± 0.057,0.919 ± 0.084,0.904 ± 0.11,0.845 ± 0.17,1 (active)
CN(C)c1ccc(C=C2C(=O)C(=O)c3ccccc32)cc1Br,0.989 ± 0.098,0.947 ± 0.15,0.999 ± 0.036,1.02 ± 0.21,1 ± 0.043,1 ± 0.16,1 (active)
